Bioassay records as filed in PubChem.
Rows were chosen to be rich in hits. Some 11% of all compounds tested hit in one or more screens of this group.
HPGD inh: blocks human HPGD enzyme activity | P15428 | purified HPGD, NADH fluorescence kinetic, PGE2 substrate | Potency, µM, for inactives: at the top dose activity change, negative = inhibition, actives largely listed as inhibitors | actives 4.3% (n = 150,000); note: potency is the fitted concentration of half-maximal effect
Target sequence (P15428 whole entry, looked up): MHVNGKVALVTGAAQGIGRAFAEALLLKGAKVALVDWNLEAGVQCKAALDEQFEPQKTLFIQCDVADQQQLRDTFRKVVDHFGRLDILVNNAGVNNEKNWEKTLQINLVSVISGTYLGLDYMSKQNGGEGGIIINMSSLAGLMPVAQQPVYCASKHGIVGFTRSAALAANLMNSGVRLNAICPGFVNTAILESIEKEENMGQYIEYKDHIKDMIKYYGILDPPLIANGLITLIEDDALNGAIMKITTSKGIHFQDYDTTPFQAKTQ
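NADH formation kinetics: reaction with 30 uM PGE2 and 1 mM NAD+ (final), 20 nM enzyme, Tris-HCl pH 8 with Tween 20, after 15 min compound preincubation at room temperature. Fluorescence change, last versus first of five reads.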
PNC inhibitor: blocks assembly of the perinucleolar compartment; AID 2417; actives 3.1% (n = 140,000); PC3M PTB-GFP, PNC prevalence imaging, 16 h; stronger effect = lower value; activity change (PNC), negative = inhibition, % at 10 µM;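 active = readout at or below -70, meaning at least 70% loss of cells showing the perinucleolar compartment, a nuclear body marking cancer cells; inconclusive = readout between -30 and a set limit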;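 note: plate controls were DMSO wells for no effect and camptothecin positive control wells for full effect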
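PC3M cells stably expressing PTB-GFP, 750–1000 cells/well, treated 16 h at 37 °C with compound (23 nl of library stock), in duplicate. After paraformaldehyde fixation and Hoechst stain, imaged at 20x; PNC prevalence scored by image analysis.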
ALDH1A1 inh: blocks purified human ALDH1A1 activity | actives 7.3% (n = 220,000) | Purified ALDH1A1, NADH fluorescence, propionaldehyde substrate | P00352 | AID 1030 | Potency, µM (series often up to 75.3 µM), inactives show at the highest dose activity, negative = inhibition, most hits filed as inhibitors;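 note: potency is the fitted concentration of half-maximal effect; plate controls were no enzyme wells and a reference inhibitor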
JMJD2E inh: blocks human JMJD2E demethylase activity; B2RXH2; JMJD2E catalytic domain, FDH-coupled NADH fluorescence (FDH is formaldehyde dehydrogenase); Potency, µM (doses to about 57.1 µM), inactives show top-dose activity change, negative = inhibition, usual class: inhibitors; actives 1.6% (n = 230,000); AID 2147;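 note: potency is the fitted concentration of half-maximal effect; 0% = wells with enzyme and -100% = buffer wells without enzyme; nearly all actives have a fitted effect of over 50% in size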
Starred values were filed as active, the others as inactive. Unless noted, calls come from the whole dose curve; as a rule, active = well fitted inhibition curve with a large enough effect (not every such curve was filed as active); inconclusive = small, poorly fitted or top-dose-only effect, or another doubt; inactive = no such curve, though single readings can be large or run the other way. Unless noted, % is set by controls: 0 for no effect and ±100 for the full control effect.

`O=C1c2ccccc2-c2nc3ccccc3nc21` gave HPGD inh -20%, PNC inhibitor inconclusive, ALDH1A1 inh 13µM* and JMJD2E inh -3%.
For O=C(Cc1ccccc1)N1CCC(c2ccccc2)C1 (stereo not given) the results were ALDH1A1 inh 25µM* and JMJD2E inh 1%.
Screening O=C(Oc1cccc([N+](=O)[O-])c1)N1CCCCC1 returned ALDH1A1 inh -9% and JMJD2E inh -7%.
COc1ccc(N=C2C(=O)N3CCCc4cccc2c43)cc1 was read as HPGD inh -20%, PNC inhibitor 37, ALDH1A1 inh 0.035µM* and JMJD2E inh 2%.
`CCOC(=O)c1c(NC(=O)COC)sc(C(C)=O)c1C` gave HPGD inh inconclusive, PNC inhibitor -6, ALDH1A1 inh -3% and JMJD2E inh 9%.
O=C(NCC1CCCO1)c1ccc2c(=O)n(CC3CCCO3)c(=S)[nH]c2c1 (stereo not given) was read as HPGD inh -16%, PNC inhibitor inconclusive, ALDH1A1 inh 11µM* and JMJD2E inh 3%.
`O=C1Nc2ccccc2SC(c2ccccc2)C1O` (stereo not given) gave HPGD inh 28µM*, PNC inhibitor inconclusive, ALDH1A1 inh -13% and JMJD2E inh inconclusive.
For O=C(C1CCCN(S(=O)(=O)c2cccc3nonc23)C1)N1CCN(c2cccc(Cl)c2)CC1 (stereo not given) the results were HPGD inh -8%, PNC inhibitor 18, ALDH1A1 inh -12% and JMJD2E inh 3%.
CC(=O)NNC(=O)c1csc(-c2csc(C)n2)n1 was read as ALDH1A1 inh 1% and JMJD2E inh -6%.
CC(C)Oc1cccc(-c2nnc(SCC(=O)Nc3ccc4c(c3)OCCO4)n2N)c1 was read as HPGD inh -12%, PNC inhibitor -8, ALDH1A1 inh 13µM* and JMJD2E inh -8%.
COC(=O)C1=C(C)OC(N)=C(C#N)C1c1c(C)nn(-c2ccccc2)c1Cl (stereo not given) was read as HPGD inh inconclusive, PNC inhibitor 24, ALDH1A1 inh -7% and JMJD2E inh -1%.
Screening Cc1cc2cc(CNC(=O)CCC(=O)O)ccc2[nH]1 returned HPGD inh -9%, PNC inhibitor inconclusive, ALDH1A1 inh 28µM* and JMJD2E inh 0%.
Screening CCOc1ccc2nc(NC(=O)COC)sc2c1 returned HPGD inh 0%, PNC inhibitor -22, ALDH1A1 inh 11% and JMJD2E inh -3%.
For CCOC(=O)c1c(NC(=O)CC(C)C)sc(C(C)=O)c1C the results were HPGD inh -15%, PNC inhibitor -100*, ALDH1A1 inh inconclusive and JMJD2E inh -5%.
Cc1cc2cc(CNC(=O)NC3CCCCC3)ccc2n1C was read as HPGD inh 28µM*, PNC inhibitor -11, ALDH1A1 inh -2% and JMJD2E inh -2%.
For CCOC(=O)N1CCN(c2ccc([N+](=O)[O-])cc2)CC1 the results were HPGD inh -19%, PNC inhibitor inconclusive, ALDH1A1 inh inconclusive and JMJD2E inh -3%.
For CCCOC(=O)c1ccc(NC(=O)Oc2ccccc2)cc1 the results were HPGD inh inconclusive, PNC inhibitor -28, ALDH1A1 inh 25µM* and JMJD2E inh 7%.
`CCOc1ccc(Nc2n[nH]c(=S)s2)cc1` gave PNC inhibitor 0, ALDH1A1 inh 1.3µM* and JMJD2E inh -29%.
NC(=O)C(=O)NCCCN1CCOCC1 was read as ALDH1A1 inh -3% and JMJD2E inh -6%.
Screening Cc1ccc(-n2c(O)c(C=Nc3ccccc3-c3n[nH]c(=S)[nH]c3=O)c3ccccc3c2=O)cc1C returned ALDH1A1 inh 3.5µM* and JMJD2E inh -8%.
`COc1cc(CNc2ccc(N3CCCC3)cc2)ccc1OCc1ccccc1` gave HPGD inh -15%, PNC inhibitor -9, ALDH1A1 inh 7.9µM* and JMJD2E inh 6.3µM*.
O=S(=O)(N/N=C1/CCCc2ccccc21)c1ccc(Br)cc1 was read as HPGD inh -10%, PNC inhibitor 52, ALDH1A1 inh 14µM* and JMJD2E inh -4%.
Screening CC(=O)c1cccc(Nc2nc(-c3cccc([N+](=O)[O-])c3)cs2)c1 returned HPGD inh -22%, PNC inhibitor -85*, ALDH1A1 inh inconclusive and JMJD2E inh -12%.
